High-throughput results from PubChem.
The entries come from a sample that favours hits as a whole.
FBPA Giardia inh: blocks Giardia fructose-bisphosphate aldolase activity; A8B2U2; purified Giardia FBPA; Potency, µM (series often up to 59.6 µM), actives largely listed as inhibitors; 290,000 tested, 0.71% active; also: nearly all actives have a fitted effect of over 55% in size
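40 nM FBPA preincubated 10 min at RT with compound (up to 57.5 uM final), then substrate plus GAPDH/TPI/NAD/arsenate coupling and diaphorase/resazurin added. Fluorescence read after 20 min at RT, 525/598 nm.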
Shiga toxin inh: blocks Shiga toxin action in Vero cells | Vero cells, Shiga toxin protein synthesis inhibition reporter | inhibition, % at 38.7 µM | 290,000 tested, 9.2% active; in the data active = inhibition mostly above about 28%, no sharp cut-off; inactive = mostly below about 43%
LmPK inhibitor: LmPK (Leishmania mexicana) enzyme inhibition | Q27686 | purified LmPK, Kinase-Glo ATP luminescence, 1 h | Potency, µM (series often up to 57.5 µM), actives largely listed as inhibitors | 290,000 tested, 0.37% active | AID 1721
Target sequence (Q27686 whole entry, looked up): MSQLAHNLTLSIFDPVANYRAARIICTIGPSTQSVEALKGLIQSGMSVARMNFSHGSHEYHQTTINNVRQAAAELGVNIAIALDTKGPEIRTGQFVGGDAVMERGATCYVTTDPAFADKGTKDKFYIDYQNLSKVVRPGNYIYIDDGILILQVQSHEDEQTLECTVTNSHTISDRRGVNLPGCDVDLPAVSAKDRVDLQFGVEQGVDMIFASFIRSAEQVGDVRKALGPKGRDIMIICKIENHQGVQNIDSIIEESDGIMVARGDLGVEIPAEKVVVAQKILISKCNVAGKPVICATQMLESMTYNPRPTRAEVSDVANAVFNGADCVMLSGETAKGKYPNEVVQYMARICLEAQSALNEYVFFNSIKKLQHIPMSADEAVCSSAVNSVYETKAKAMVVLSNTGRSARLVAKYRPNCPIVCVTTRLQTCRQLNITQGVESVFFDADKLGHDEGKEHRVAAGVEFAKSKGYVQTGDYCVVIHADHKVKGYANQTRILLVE
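Screened at intermediate enzyme activity to detect both inhibitors and activators: LmPK at 0.1 nM, with a 0.5 nM enzyme column as activation reference. PEP 0.5 mM, ADP 0.1 mM; ATP detected by luminescence after 1 h.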
Tb PYK inh: inhibitors of Trypanosoma brucei pyruvate kinase | Q57TT1 | TbPYK enzyme, Kinase-Glo Plus ATP luminescence, 45 min | Potency, µM (doses to about 76.8 µM), actives largely listed as inhibitors | 410,000 tested, 0.12% active | AID 624173; also: nearly all actives have a fitted effect of over 50% in size
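T. brucei PYK with substrate was exposed to pin-transferred compounds across a concentration series, then started with 130 uM ADP (final). After 45 min at room temperature, Kinase-Glo Plus luminescence was read, normalized and curve-fitted.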
CHX counter-1: counter-screen for Shiga toxin inhibitors: cycloheximide protein synthesis inhibition | cell reporter, cycloheximide protein synthesis inhibition counterscreen | max response, % | 300,000 tested, 12% active | AID 2314; in the data active = max response mostly above about 13%, no sharp cut-off; inactive = mostly below about 14%; also: read at 38.3 µM for the half of the compounds with a filed dose
Sm TGR block: inhibitors of Schistosoma mansoni thioredoxin glutathione reductase. Q962Y6. purified TGR, DTNB reduction, TNB absorbance 405 nm. Potency, µM (doses to about 114 µM), most hits filed as inhibitors. 360,000 tested, 3% active; also: nearly all actives have a fitted effect of over 60% in size
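TGR 20 nM + NADPH 100 uM (dispensed conc.), cpd preinc 15 min RT; start with NADPH (500 uM addition) then DTNB (15 mM addition). Kinetic TNB absorbance, 405 nm filter. Four-parameter Hill fit across titration.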
CHX counter-2: protein synthesis counter-screen activity for Shiga toxin hits | Potency, µM (highest dose often 38.3 µM), usual class: activators | 510 tested, 3% active | shares compounds with Shiga toxin inh | AID 2318 | Cycloheximide counterscreen, protein synthesis reporter, Shiga toxin assay; calls by dose curve
Numbers stand for hits; 0 = inactive; ? = inconclusive; - = no result shown; [ ] = another dose, or the depositor's remark. Unless noted, calls follow the shape of the dose curve; as a rule, active = well fitted curve in the direction sought with a large enough effect; inconclusive = small, poorly fitted or top-dose-only effect, or another doubt; inactive = no such curve, though single readings can be large; an effect the other way counts as inactive or inconclusive.

SMILES	FBPA Giardia inh	Shiga toxin inh	LmPK inhibitor	Tb PYK inh	CHX counter-1	Sm TGR block	CHX counter-2
O=C(COc1ccc2ccccc2c1)NCC1CCCO1 (stereo not drawn)	0	39	0	0	0	0	0
COc1ccc(NC(=O)c2cccnc2)cc1	0	0	0	0	0	0	-
Cc1nn(C(C)C(=O)NC2CCC(C)CC2)c(=O)c2nn(-c3ccccc3)c(C)c12 (stereo not drawn)	-	31	0	0	0	0	?
CCOC(=O)c1ccc(NC(=O)c2ccc3c(c2)c(C)c(C)n3Cc2ccc(F)cc2)cc1	-	-	-	0[15.4 µM]	-	0	-
O=C(COC(=O)c1cccc(Cl)c1Cl)NCCN1C(=O)CSC1=O	0	0	0	0	0	0	-
COC(=O)c1cc(NC(=O)c2nn(C)c3c2COc2ccccc2-3)cc(C(=O)OC)c1	-	-	-	0	-	0	-
O=C(Nc1ncc2c(n1)-c1ccccc1CC2)c1cccc(Cl)c1	0	33	0	0	0	0	?
CCN(CC)S(=O)(=O)c1ccc(C(=O)NCCc2ccccn2)cc1	0	45.4	0	0	0	0	0
C[C@H]1O[C@@H](n2cnc3c(N)ncnc32)C[C@@H]1OP(=O)(O)OP(=O)(O)OP(=O)(O)O	0	0	-	-	0	-	-
C=CCOC(=O)C1=C(C)OC(N)=C(C(=O)OCC)C12C(=O)N(CC(N)=O)c1ccccc12 (stereo not drawn)	0[12.9 µM]	33.2	0	0	0	0	0
COc1cccc2c1C(=O)c1c(O)c3c(c(O)c1C2=O)C[C@@](O)(C(=O)CO)C[C@@H]3O[C@H]1C[C@H](N)[C@H](O)[C@H](C)O1	?	37.9	0	0	10.2	?	0
CC(=O)OC1CC2C(C)(C)C(O)CC[C@@]2(C)C2CC[C@@]3(C)C(c4ccoc4)OC(=O)C4O[C@@]43[C@]12C (stereo partly drawn)	0	-	-	-	-	-	-
Cc1c(Cl)cccc1NC(c1ccc(F)cc1)c1nnc(-c2ccccc2)o1 (stereo not drawn)	-	-	-	0	-	0	-
CCOc1ccc(N(CC(=O)NCc2ccc3c(c2)OCO3)C(=O)c2csnn2)cc1	0	37	0	0	0	0	0
CC(=O)N[C@@H](Cc1c[nH]c2ccccc12)C(=O)OCC(=O)Nc1ccc(Cl)c(S(=O)(=O)N(C)C)c1	0	43	0	0	0	0	0
COC(=O)C(CC(C)C)NS(=O)(=O)c1ccccc1Br (stereo not drawn)	0	0	-	-	0	-	-
COc1ccc(C2=NN(C(=O)c3ccco3)C(c3cc4ccccc4nc3Cl)C2)cc1 (stereo not drawn)	0	27.6	0	0	0	44.7µM	0
CC(C)CN1CCN(C(=O)CCc2nnc(Cc3c[nH]c4ccccc34)o2)[C@@H](C)C1=O	-	36	0	0	0	20µM	?
Cc1cccc(C(=O)Nc2scc(CC(C)C)c2C(=O)O)c1	0	40	0	0	0	0	0
COc1ccccc1CN(Cc1cccnc1)S(=O)(=O)c1ccc(-n2cnnn2)c(OC)c1	0	47	0	0	0	0	0
Cc1ccc([N+](=O)[O-])cc1NC(=O)CSc1nncn1-c1ccccn1	0	98.2	0	0	0	0	0
O=C(Nc1nnc2n1CCS2)c1cc(C(F)(F)F)cc(C(F)(F)F)c1	-	-	-	0	-	0	-
CCc1ccc(NC(=O)c2cnc(N3CCN(c4ccccn4)CC3)c3ccccc23)cc1	0	50	0	0	0	0	0
CCn1c2ccccc2c2cc(NC(=O)c3cccc([N+](=O)[O-])c3)ccc21	0	60.7	0	0	0	0	0
Cc1ccc(N(CC(=O)NCc2ccco2)C(=O)CCC(=O)Nc2nccs2)c(C)c1	0	27.2	0	0	0	0	0
SMILES	FBPA Giardia inh	Shiga toxin inh	LmPK inhibitor	Tb PYK inh	CHX counter-1	Sm TGR block	CHX counter-2
CCN(CC)CCCNC(=O)c1cc2c(Cl)nc3ccccc3c2s1	0	0	0	0	0	0	-
COc1ccccc1NC(=O)Nc1ccc(NC(=O)c2ccccc2O)cc1	0	0	0	0	0	0	-
Cc1ccc(OCCn2cnc3cc([N+](=O)[O-])ccc3c2=O)cc1	0	0	0	0	0	0	-
Cc1cc(NC(=O)CSc2nc3ccsc3c(=O)n2Cc2ccccn2)n[nH]1	0	65	0	0	0	0	0
CCCn1nnc(NC(=O)COc2ccc(C3CCCCC3)cc2)n1	0	75	0	0	0	0	0
Cc1cc(C)nc(/N=C(\N)Nc2ccc(C)c([N+](=O)[O-])c2)n1	0	0	0	0	0	0	-
